# Measured values taken from the OligoGym collection.
# Biological target: PITPNM3
# Assay: pooled miR-30 sensor sort-seq; sequence = guide strand
# Conditions: shRNA
# Note: reference of the scale not given here.
row,Sequence,sensor-assay potency score (higher = more potent)
1,TTCCTCGCTGTCTTCGTGGATC,-1.05
2,TTGCTGAGACGCTTGCTGCTGG,-0.433
3,TCTTCGTGGATCTCGATGCTTC,-0.715
4,TTGCGCAGGATCATGCGCGAGT,-0.913

# Biological target: PKD2L1
# Assay: as above
# Conditions: shRNA
row,Sequence,sensor-assay potency score (higher = more potent)
1,TTGAATATCTTGATCCAGGCGA,0.38
2,TTCATCTTCAGGCTTCTTGGGT,-0.0602
3,TACTTGAATATCTTGATCCAGG,-0.611
4,TTGTTGTACTGTGTCTGCCAGA,-0.963
5,TAGTAGAAGATGAAGACGCAGA,-0.533
6,TTCAAAGATCTCTGAATCCTGA,0.0945
7,TAGTAATAAGCACTGGAGCTTG,-0.791
8,TTGTTGAAGCTGATGTACTTGA,-0.253
9,TTGACTGTGCGGATTTGCCAGG,-0.754

# Biological target: PKIA
# Assay: as above
# Conditions: shRNA
row,Sequence,sensor-assay potency score (higher = more potent)
1,TTTAACATGATAATGAGCAGGT,0.937
2,TAACATGATAATGAGCAGGTTC,0.186
3,TCTTGTTGATATCAAGACCTGC,-0.396
4,TACAGGAAGAATCATCATCTAG,-0.916
5,TATTGCATTTCTTCTACCTGTT,0.0658
6,TCATCATCTAGGTCGGAGCTAC,-0.746
7,TTTACTGGGTGAACACTTGAGC,-0.0975
8,ATCTTCTTCACCTTCTGTCTTG,-0.736
9,TTCAAGGCTAATTCATTGCTGT,0.0225
10,TAGAACTTCGTTGTGCATCTTC,0.489
11,TTGTTCTGTAGAACTTCGTTGT,0.279
12,TTTGTTCTGTAGAACTTCGTTG,0.16
